Experimental data published in the supplement of paper PMC3545927.
The other results are listed elsewhere or left out. The hit rate among all sequences tested is not known here.

Target: furin, P09958
Assay: furin cleavage Z-score vs untreated control; higher = more cleavage, active = 3.5 or more, inactive = 1 or less, 8 variable residues between constant flanks
In short: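 Cleavage by purified furin was measured on 8-mer peptides fused to a cDNA oligonucleotide and held on magnetic beads by their N-terminus. Reactions (0.01 ml, 1:10 enzyme:substrate) ran 7.5, 15 or 30 min in 50 mM HEPES pH 7.5 with CaCl2 and NaCl. Released DNA was adapter-tagged by PCR and sequenced, with read counts giving abundance. Log counts versus furin-free reactions were lowess-adjusted and scaled by median absolute deviation to give the cleavage Z-score.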

Chain of furin, P09958 (P09958 whole entry): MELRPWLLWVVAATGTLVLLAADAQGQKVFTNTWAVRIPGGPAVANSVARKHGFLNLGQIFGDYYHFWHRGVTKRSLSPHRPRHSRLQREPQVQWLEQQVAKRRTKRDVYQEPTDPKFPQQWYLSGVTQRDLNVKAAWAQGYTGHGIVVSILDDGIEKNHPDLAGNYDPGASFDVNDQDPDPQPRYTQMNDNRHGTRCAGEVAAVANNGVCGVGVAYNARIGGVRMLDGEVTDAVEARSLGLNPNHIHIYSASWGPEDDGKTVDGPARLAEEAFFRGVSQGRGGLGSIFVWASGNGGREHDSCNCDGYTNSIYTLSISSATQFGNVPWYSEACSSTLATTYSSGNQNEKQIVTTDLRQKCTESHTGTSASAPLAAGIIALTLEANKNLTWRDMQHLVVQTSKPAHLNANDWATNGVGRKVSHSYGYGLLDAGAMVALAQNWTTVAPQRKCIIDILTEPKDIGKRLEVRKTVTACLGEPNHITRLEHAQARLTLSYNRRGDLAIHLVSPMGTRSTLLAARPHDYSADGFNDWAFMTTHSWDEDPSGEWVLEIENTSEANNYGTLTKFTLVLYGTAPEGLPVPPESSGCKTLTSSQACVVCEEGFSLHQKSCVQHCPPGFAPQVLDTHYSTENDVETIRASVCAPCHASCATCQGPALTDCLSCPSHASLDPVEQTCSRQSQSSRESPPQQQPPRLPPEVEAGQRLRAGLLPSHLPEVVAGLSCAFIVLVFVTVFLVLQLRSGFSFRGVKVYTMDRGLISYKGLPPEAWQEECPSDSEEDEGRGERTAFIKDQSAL

Sequence | furin cleavage Z-score (7.5 min) | furin cleavage Z-score (15 min) | furin cleavage Z-score (30 min)
CAYGFQYSPGAGNASASA [HC1466] | -1.04 (inactive) | 0.304 (inactive) | -1.02 (inactive)
CAEVPCHRMSAGNASASA [HC2386] | 0.401 (inactive) | 1.85 | -1.19 (inactive)
CAGRTWAQPGAGNASASA [HC197] | 0.399 (inactive) | 0.197 (inactive) | -2.32 (inactive)
CATHPCSGSWAGNASASA [HC1855] | -0.725 (inactive) | 0.134 (inactive) | -0.569 (inactive)
CARLRRSLGEAGNASASA [FS-1830] | 4.48 (active) | 6.54 (active) | 5.36 (active)
CADSSRSVRPAGNASASA [FS-1518] | -1.18 (inactive) | -0.293 (inactive) | 0.507 (inactive)
CARIGRAVRPAGNASASA [FS-1720] | 6.17 (active) | 6.97 (active) | 7.91 (active)
CARTPRAVRPAGNASASA [FS-2241] | 4.95 (active) | 5.05 (active) | 7.16 (active)
CAREKKSASWAGNASASA [FS-3244] | -1.37 (inactive) | -1 (inactive) | 0.389 (inactive)
CANDVVCCSMAGNASASA [HC2121] | 0.854 (inactive) | 0.345 (inactive) | 0.79 (inactive)
CADIMEECSQAGNASASA [HC1804] | -0.826 (inactive) | -1.93 (inactive) | 0.332 (inactive)
CAVEECSQHLAGNASASA [HC1670] | 0.23 (inactive) | 0.997 (inactive) | -0.342 (inactive)
CAELVVCCSMAGNASASA [HC2125] | -0.0192 (inactive) | -0.743 (inactive) | -0.249 (inactive)
CAVLHRRRRYAGNASASA [FS-891] | 9.61 (active) | 10.5 (active) | 9.16 (active)
CAVLEDGVNYAGNASASA [HC239] | -0.545 (inactive) | -2.21 (inactive) | 0.0229 (inactive)
CARMIRTNEAAGNASASA [FS-3000] | 0.282 (inactive) | 0.0077 (inactive) | 0.743 (inactive)
CAKRWRRRRYAGNASASA [FS-1350] | 10.3 (active) | 12 (active) | 9.1 (active)
CAHRSRDGRYAGNASASA [FS-797] | 0.199 (inactive) | 1.41 | 0.834 (inactive)
CAVVKRPRRYAGNASASA [FS-314] | 9.96 (active) | 10.8 (active) | 10 (active)
CAVVCCSMRYAGNASASA [HC2073] | 0.763 (inactive) | 0.207 (inactive) | 0.313 (inactive)
CAVLARMMRPAGNASASA [FS-966] | -0.155 (inactive) | 0.612 (inactive) | -0.556 (inactive)
CARMIRRRRYAGNASASA [FS-1652] | 10.9 (active) | 13.2 (active) | 9.13 (active)
CAVVKCSMSYAGNASASA [HC2034] | 0.0381 (inactive) | 0.000409 (inactive) | 0.298 (inactive)
CAYMSKAHGIAGNASASA [HC794] | -0.614 (inactive) | -0.299 (inactive) | 0.089 (inactive)

Sequence | furin cleavage Z-score (7.5 min) | furin cleavage Z-score (15 min) | furin cleavage Z-score (30 min)
CANYTIFKIRAGNASASA [HC472] | -0.135 (inactive) | 0.367 (inactive) | -0.43 (inactive)
CAELPCHRPSAGNASASA [HC2325] | 0.967 (inactive) | -0.4 (inactive) | 0.0984 (inactive)
CAEVPCHWPSAGNASASA [HC2368] | -0.575 (inactive) | -0.478 (inactive) | 0.531 (inactive)
CAVVCCQMSYAGNASASA [HC119] | -0.852 (inactive) | -0.183 (inactive) | 0.623 (inactive)
CADKNQVEGEAGNASASA [HC686] | -0.934 (inactive) | -0.739 (inactive) | -1.82 (inactive)
CAAKLMPQLPAGNASASA [HC1159] | 0.255 (inactive) | -0.546 (inactive) | 0.241 (inactive)
CALVRRRRRYAGNASASA [FS-462] | 11 (active) | 12.3 (active) | 9.67 (active)
CAMNSRKGRYAGNASASA [FS-1237] | 1.23 | 0.312 (inactive) | 2.34
CALTLSPYYKAGNASASA [HC575] | -0.934 (inactive) | -0.768 (inactive) | -0.313 (inactive)
CALTLRMRRYAGNASASA [FS-1032] | 9.91 (active) | 10.2 (active) | 11.2 (active)
CAAHDGAGKRAGNASASA [HC1557] | -0.0785 (inactive) | 0.342 (inactive) | 0.362 (inactive)
CAVEMEECSQAGNASASA [HC1790] | 0.132 (inactive) | -1.38 (inactive) | -1.19 (inactive)
CATTPCSGNWAGNASASA [HC1921] | 0.659 (inactive) | 0.815 (inactive) | -0.795 (inactive)
CAPVGSQLPCAGNASASA [HC1238] | 0.473 (inactive) | -1.27 (inactive) | 0.372 (inactive)
CAGVRATRKTAGNASASA [HC183] | 0.267 (inactive) | 0.577 (inactive) | 0.344 (inactive)
CAIREVPCHRAGNASASA [HC2424] | -0.0693 (inactive) | 1.33 | 2.41
CAVIQMYTNVAGNASASA [HC709] | 0.334 (inactive) | -0.0874 (inactive) | -1.04 (inactive)
CARAYRSSMRAGNASASA [FS-2894] | -1.12 (inactive) | -1.44 (inactive) | -1.22 (inactive)
CARAKRRAIRAGNASASA [FS-2637] | 10.3 (active) | 11.4 (active) | 9.08 (active)
CARAKRPLMVAGNASASA [FS-2884] | 0.123 (inactive) | 1.97 | -0.869 (inactive)
CARAKRRWAPAGNASASA [FS-2638] | 0.9 (inactive) | 1.95 | 0.773 (inactive)
CARAKREEKKAGNASASA [FS-2634] | 3.98 (active) | 2.96 | 4.64 (active)
CARAKRTTKRAGNASASA [FS-3241] | 8.36 (active) | 10.4 (active) | 9.38 (active)
CARAKRAFLPAGNASASA [FS-1991] | 3.35 | 4.79 (active) | 6.29 (active)
